In PubChem BioAssay:
The other results are listed elsewhere or left out. Calls of active or inactive are those of the source.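 How the source made its calls, unless noted: active means ratio signal rise beyond 5 SD above unstimulated control wells' mean, seen in both duplicate runs; inactive means the rest.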

Legend:
[1] = target: Short transient receptor potential channel 4 (Mus musculus) (UniProt Q9QUQ5); experiment: DAMGO-gated TRPC4 membrane potential modulation – cell-based, second specificity screen, HEK293 TRPC4/mu-opioid, selectivity assay for TRPC6 inhibitor project, confirmation (AID 2776;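 active means compounds whose fluorescence signal differed from control wells by over 3 SD, either direction, in both duplicate plates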); details: HEK293 TRPC4/MOR, membrane potential dye fluorescence, at 10 µM, channel activated by saturating DAMGO dose; hits give high values
[2] = tested on: transient receptor potential cation channel C4 (TRPC4), mouse; experiment: membrane potential change in TRPC4 cells – cell-based, HEK293 TRPC4/mu-opioid, membrane potential dye, selectivity assay for TRPC6 inhibitor project, confirmation (AID 2777;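 active means rise or fall in signal beyond 3 SD of buffer-only wells in both replicate plates, either sign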;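 further: integrated kinetic ratio of fluorescence range over baseline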); details: membrane potential fluorescence, at 10 µM
[3] = parental HEK293 depolarization signal interference – cell-based, second counter screen, counter-screen for TRPC6 inhibitor project, confirmation (AID 2779;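 active means membrane potential signal moving either way by over 3 SD of the maximum-effect control, in both duplicate plates, meaning non-specific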); details: parental HEK293 membrane potential dye fluorescence; at 10 µM; maximal acetylcholine challenge after compound addition
[4] = nonspecific voltage dye signal in HEK293 – cell-based, parental HEK293, counter-screen for TRPC6 inhibitor project, confirmation (AID 2780;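 active means membrane potential signal shifting up or down by more than 3 SD of buffer-only wells, on both duplicate plates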;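 further: plate controls were buffer EC0 wells for no effect and acetylcholine ECmax wells for full effect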); details: parental HEK293 membrane potential dye fluorescence; at 10 µM
[5] = target: Short transient receptor potential channel 6 (Mus musculus) (UniProt Q61143); experiment: blockers of TRPC6 cation channel activity – HEK293 cells, membrane potential dye, duplicate, confirmation (AID 488960;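 active means fluorescence ratio falls more than 5 SD below the full-stimulation control mean, in both duplicate runs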;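 on inhibition: integrated fluorescence ratio of peak minus minimum over baseline after agonist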); details: ACh-evoked depolarization, at 10 µM; hits give high values
[6] = target: Short transient receptor potential channel 6 (Mus musculus) (UniProt Q61143); experiment: mouse TRPC6 channel activators, confirmation, HEK293 cells, membrane potential dye, duplicate (AID 488961); details: HEK293-TRPC6 membrane potential dye fluorescence, FDSS, at 10 µM; hits give high values;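 on activation: plate controls were buffer EC0 wells for no effect and acetylcholine ECmax response for full effect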
[7] = nonspecific flux increase, KCNQ1-free cells – parental CHO cells, counter-screen for KCNQ1 potentiator project (AID 493006;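 active means duplicate-averaged activation above buffer control mean plus 5 SD of those controls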); details: parental CHO-K1 cells, FluxOR thallium flux, at 10 µM; hits give high values
[8] = target: Potassium voltage-gated channel subfamily KQT member 1 (Homo sapiens) (UniProt P51787); experiment: enhancement of KCNQ1 channel thallium flux – FluxOR thallium flux, CHO cells, duplicates, confirmation (AID 493007;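 active means potentiation averaged over duplicate wells exceeding buffer-only control mean by more than 3 SD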;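 further: cells depolarized by a potassium plus thallium sulfate stimulus after compound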); details: KCNQ1 cell line, FluxOR thallium flux fluorescence, at 10 µM; hits give high values, % of reference activator effect, buffer zero
[9] = target: Potassium voltage-gated channel subfamily KQT member 2 (Rattus norvegicus) (UniProt O88943); experiment: KCNQ2 thallium flux enhancement – KCNQ2-CHO-K1 cells, selectivity assay for KCNQ1 potentiator project (AID 493009;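 active means mean duplicate potentiation above the buffer control mean plus 5 SD of buffer wells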;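 further: assay conditions were tuned for KCNQ1 rather than KCNQ2 modulators; signal is max minus min fluorescence divided by baseline after thallium stimulus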); details: FluxOR thallium flux fluorescence, at 10 µM; hits give high values, scaled: buffer 0, activator control 100
[10] = target: Potassium voltage-gated channel subfamily KQT member 1 (Homo sapiens) (UniProt P51787); experiment: KCNQ1 activators by electrophysiology – IonWorks patch clamp, KCNQ1-CHO cells, orthogonal assay for KCNQ1 potentiator project, confirmation (AID 493184;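 active means current rise at least 3 SD above the untreated control mean in each of two repeat wells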); details: automated patch clamp current, at 10 µM; hits give high values
[11] = nonspecific voltage dye response without TRPC6 – cell-based, parental HEK293, counter-screen for TRPC6 modulator project, confirmation (AID 488924;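 active means membrane potential signal moves up or down beyond 5 SD from buffer-only wells, on both duplicate plates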); details: parental HEK293, membrane potential dye fluorescence; at 10 µM
[12] = membrane potential response modulators in host HEK293 cells – cell-based, second counter-screen, parental HEK293, membrane potential dye, counter-screen for TRPC6 modulator project, confirmation (AID 488926;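 active means membrane potential signal drops by more than 5 SD from the mean control signal, in both duplicate plates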;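 on inhibition: plate controls were acetylcholine ECmax control wells for no effect and buffer only wells for full effect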); details: parental HEK293, membrane potential dye fluorescence, at 10 µM, after compound, maximal acetylcholine stimulation; hits give high values
[13] = tested on: Transient receptor potential cation channel subfamily C member 4 (mouse); experiment: off-target membrane potential effects via mouse TRPC4 – cell-based, HEK293 TRPC4/mu-opioid, membrane potential dye, selectivity assay for TRPC6 modulator project, confirmation (AID 488927;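 active means membrane potential signal moved up or down beyond 5 SD of buffer control wells, in both duplicate plates, actives on both sides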;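 on percent change from control (negative = decrease, positive = increase): plate controls were assay buffer wells for no effect and DAMGO maximal-effect wells for full effect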); details: membrane potential fluorescence, at 10 µM
[14] = tested on: TRPC4 (transient receptor potential cation channel C4), mouse; experiment: DAMGO-evoked mouse TRPC4 response blockade – cell-based, second screen, HEK293 TRPC4/mu-opioid, membrane potential dye, selectivity assay for TRPC6 modulator project, confirmation (AID 488928;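 active means drop in membrane potential signal beyond 5 SD of the control wells in both duplicate plates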;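 further: TRPC4 counter screen for TRPC6 hits run under conditions tuned for TRPC6 not TRPC4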); details: membrane potential dye fluorescence, at 10 µM, stimulated with maximal-effect DAMGO; hits give high values
[15] = target: Potassium voltage-gated channel subfamily KQT member 1 (Homo sapiens) (UniProt P51787); experiment: blockers of human KCNQ1 channel – cell-based, Tl flux, duplicate, confirmation (AID 588353;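 active means primary screen active, with duplicate mean exceeding buffer control mean plus 3 SD of buffer wells, cut at about 28% in these data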;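 further: 0% = buffer control ratio and 100% = XE991 inhibitor control ratio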); details: KCNQ1 cell line, FluxOR thallium flux fluorescence, at 10 µM, hits give high values
[16] = nonspecific activity in CHO-K1 cells without KCNQ1 – parental CHO cells, Tl flux, counter-screen for KCNQ1 inhibitor project (AID 588366;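 active means mean of duplicate thallium-flux fluorescence ratios in parental host cells more than 5 SD below the buffer control mean, cut at about 0.38 in these data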;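 further: ratio is peak minus minimum fluorescence divided by baseline fluorescence; actives read low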); details: parental CHO-K1, FluxOR thallium flux fluorescence ratio; at 10 µM; hits give low values; zero means no signal rise above baseline
[17] = target: Potassium voltage-gated channel subfamily KQT member 2 (Rattus norvegicus) (UniProt O88943); experiment: block of rat KCNQ2 potassium channel – cell-based, selectivity assay for KCNQ1 inhibitor project (AID 651746;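 active means mean percent inhibition of the KCNQ2 thallium signal more than 5 SD above the buffer-only control wells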;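 further: 0% = buffer control wells and 100% = XE-991 inhibitor control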); details: KCNQ2 cells, FluxOR thallium flux fluorescence, at 10 µM; hits give high values
[18] = target: Potassium voltage-gated channel subfamily E member 1 (Homo sapiens) + Potassium voltage-gated channel subfamily KQT member 1 (Homo sapiens) (UniProt P15382+P51787); experiment: block of human IKs channel complex – CHO-K1 cells, thallium flux, FluxOR, selectivity assay for KCNQ1 inhibitor project (AID 652147;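 active means mean percent inhibition of duplicate wells above the buffer-only control mean plus 3 SD of those controls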;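 further: 0% = buffer only wells and 100% = XE-991 inhibitor control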); details: KCNQ1/KCNE1 cells, FluxOR thallium flux fluorescence, at 10 µM; hits give high values
Potassium voltage-gated channel subfamily E member 1 (Homo sapiens) + Potassium voltage-gated channel subfamily KQT member 1 (Homo sapiens), sequence (P51787 whole entry, looked up): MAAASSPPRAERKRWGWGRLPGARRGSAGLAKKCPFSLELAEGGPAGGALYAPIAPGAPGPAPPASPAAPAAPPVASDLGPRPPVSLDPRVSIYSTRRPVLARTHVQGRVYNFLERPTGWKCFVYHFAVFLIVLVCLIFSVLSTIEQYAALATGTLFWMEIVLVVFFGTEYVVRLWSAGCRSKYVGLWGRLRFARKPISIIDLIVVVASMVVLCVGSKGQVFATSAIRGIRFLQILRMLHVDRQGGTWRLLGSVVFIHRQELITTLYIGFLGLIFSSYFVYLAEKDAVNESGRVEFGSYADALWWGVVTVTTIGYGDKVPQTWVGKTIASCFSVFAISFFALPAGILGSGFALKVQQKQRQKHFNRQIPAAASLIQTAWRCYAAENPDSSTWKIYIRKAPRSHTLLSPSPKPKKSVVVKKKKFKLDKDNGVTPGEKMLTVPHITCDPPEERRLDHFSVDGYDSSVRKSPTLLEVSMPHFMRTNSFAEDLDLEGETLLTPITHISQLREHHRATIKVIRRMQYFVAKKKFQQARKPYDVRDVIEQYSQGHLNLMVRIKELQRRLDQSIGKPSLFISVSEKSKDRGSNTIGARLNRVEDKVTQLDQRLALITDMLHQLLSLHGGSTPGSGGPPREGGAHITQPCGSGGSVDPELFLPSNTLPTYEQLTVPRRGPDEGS

Short transient receptor potential channel 4 (Mus musculus), sequence (Q9QUQ5 whole entry, looked up): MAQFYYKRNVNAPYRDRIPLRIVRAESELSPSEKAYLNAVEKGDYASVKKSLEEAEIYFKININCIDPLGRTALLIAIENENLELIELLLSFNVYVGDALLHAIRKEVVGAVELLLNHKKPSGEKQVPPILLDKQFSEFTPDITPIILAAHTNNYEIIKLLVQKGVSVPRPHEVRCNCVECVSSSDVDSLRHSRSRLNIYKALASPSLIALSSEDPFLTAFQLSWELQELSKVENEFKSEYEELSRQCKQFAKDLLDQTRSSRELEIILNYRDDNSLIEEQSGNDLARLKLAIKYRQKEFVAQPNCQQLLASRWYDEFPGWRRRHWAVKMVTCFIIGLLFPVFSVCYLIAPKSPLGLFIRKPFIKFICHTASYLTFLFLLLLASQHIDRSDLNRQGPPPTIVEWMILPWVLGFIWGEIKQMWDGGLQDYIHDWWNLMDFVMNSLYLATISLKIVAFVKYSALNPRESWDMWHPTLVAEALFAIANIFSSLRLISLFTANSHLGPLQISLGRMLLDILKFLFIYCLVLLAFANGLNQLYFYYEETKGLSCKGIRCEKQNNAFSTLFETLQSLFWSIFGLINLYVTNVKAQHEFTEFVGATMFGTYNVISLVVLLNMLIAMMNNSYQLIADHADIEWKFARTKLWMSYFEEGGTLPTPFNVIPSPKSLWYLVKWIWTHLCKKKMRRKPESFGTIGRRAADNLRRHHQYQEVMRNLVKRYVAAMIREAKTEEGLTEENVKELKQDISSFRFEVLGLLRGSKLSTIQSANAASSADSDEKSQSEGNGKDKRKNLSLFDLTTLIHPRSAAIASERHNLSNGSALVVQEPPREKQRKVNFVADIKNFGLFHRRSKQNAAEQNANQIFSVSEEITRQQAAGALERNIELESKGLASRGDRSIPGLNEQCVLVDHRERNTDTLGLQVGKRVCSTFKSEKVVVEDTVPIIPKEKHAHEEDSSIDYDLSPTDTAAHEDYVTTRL
Potassium voltage-gated channel subfamily KQT member 1 (Homo sapiens), sequence (P51787 whole entry, looked up): as the sequence (P51787 whole entry, looked up) above
Short transient receptor potential channel 6 (Mus musculus), sequence (Q61143 whole entry, looked up): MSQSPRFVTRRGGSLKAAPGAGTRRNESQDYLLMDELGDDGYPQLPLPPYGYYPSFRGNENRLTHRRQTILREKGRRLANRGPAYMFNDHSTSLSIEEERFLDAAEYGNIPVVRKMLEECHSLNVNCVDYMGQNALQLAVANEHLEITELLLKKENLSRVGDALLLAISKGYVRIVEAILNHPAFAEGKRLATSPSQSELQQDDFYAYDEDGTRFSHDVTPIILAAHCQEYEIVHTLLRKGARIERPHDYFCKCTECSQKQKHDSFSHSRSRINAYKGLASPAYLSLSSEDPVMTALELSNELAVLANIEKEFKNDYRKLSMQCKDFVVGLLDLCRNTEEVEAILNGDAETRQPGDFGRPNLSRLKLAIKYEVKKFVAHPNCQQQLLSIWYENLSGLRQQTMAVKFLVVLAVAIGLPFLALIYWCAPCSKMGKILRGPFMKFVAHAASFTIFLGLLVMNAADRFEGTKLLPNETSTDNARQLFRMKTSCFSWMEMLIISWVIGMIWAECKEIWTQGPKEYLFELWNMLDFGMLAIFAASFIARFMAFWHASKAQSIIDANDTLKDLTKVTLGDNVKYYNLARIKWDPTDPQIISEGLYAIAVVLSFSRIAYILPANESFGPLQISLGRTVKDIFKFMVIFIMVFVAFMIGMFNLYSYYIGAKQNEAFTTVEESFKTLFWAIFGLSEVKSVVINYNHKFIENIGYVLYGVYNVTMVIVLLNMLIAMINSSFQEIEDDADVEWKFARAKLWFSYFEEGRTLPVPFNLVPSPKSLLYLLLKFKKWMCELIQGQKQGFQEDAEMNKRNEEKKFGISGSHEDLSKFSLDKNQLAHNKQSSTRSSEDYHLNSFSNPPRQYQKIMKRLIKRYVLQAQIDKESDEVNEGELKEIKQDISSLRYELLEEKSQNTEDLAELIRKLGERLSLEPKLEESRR
Potassium voltage-gated channel subfamily KQT member 2 (Rattus norvegicus), sequence (O88943 whole entry, looked up): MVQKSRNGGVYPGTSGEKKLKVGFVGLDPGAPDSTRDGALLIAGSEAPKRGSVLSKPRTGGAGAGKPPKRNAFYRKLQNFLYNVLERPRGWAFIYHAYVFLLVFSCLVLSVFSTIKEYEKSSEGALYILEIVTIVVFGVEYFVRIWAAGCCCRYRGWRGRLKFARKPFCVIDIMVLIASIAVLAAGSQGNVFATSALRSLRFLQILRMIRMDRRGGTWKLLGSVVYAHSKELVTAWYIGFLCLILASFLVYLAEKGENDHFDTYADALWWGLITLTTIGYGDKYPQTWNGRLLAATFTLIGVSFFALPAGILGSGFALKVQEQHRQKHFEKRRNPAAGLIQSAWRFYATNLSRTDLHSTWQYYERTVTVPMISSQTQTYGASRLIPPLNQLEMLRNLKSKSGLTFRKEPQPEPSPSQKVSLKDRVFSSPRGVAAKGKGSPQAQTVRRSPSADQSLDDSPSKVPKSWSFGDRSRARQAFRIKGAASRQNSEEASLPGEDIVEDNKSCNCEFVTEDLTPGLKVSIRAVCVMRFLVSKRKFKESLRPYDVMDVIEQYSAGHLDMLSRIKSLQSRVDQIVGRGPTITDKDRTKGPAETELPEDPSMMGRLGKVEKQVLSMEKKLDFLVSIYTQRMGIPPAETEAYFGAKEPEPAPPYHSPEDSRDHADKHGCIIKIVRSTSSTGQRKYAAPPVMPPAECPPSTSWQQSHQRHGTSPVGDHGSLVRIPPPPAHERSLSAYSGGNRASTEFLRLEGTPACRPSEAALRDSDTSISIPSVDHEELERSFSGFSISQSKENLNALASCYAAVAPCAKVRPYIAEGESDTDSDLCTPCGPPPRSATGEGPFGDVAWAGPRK

CC1CC(C)CN(C/C=C/c2ccccc2[N+](=O)[O-])C1 (stereo not drawn)
active: activity change, negative = inhibition [2] 4.24% | signal change vs control [3] 266% | membrane potential signal change [4] 0.38%
inactive: outcome [1] | outcome [5] | outcome [6]

O=C1c2ccccc2C(=O)c2c1cccc2N1CCN(Cc2ccccc2)CC1
active: activity change, negative = inhibition [2] -17% | membrane potential signal change [4] -264% | inhibition [5] 59.7%
inactive: outcome [1] | outcome [3] | outcome [6]

COc1ccc(CNC(=O)c2cc3c(=O)n4ccccc4nc3n(CC3CCCO3)c2=N)cc1 (stereo not drawn)
inactive: outcome [1] | outcome [5] | outcome [6] | outcome [7] | outcome [8] | outcome [9] | outcome [10]
active: activity change, negative = inhibition [2] -15.8% | signal change vs control [3] 32% | membrane potential signal change [4] -176%

CC(C)CCNc1nc(N2CCCC2)c2c(c1C#N)CCN(C)C2
inactive: outcome [3] | outcome [6]
active: inhibition [1] 54% | activity change, negative = inhibition [2] -16.9% | membrane potential signal change [4] -209% | inhibition [5] 71.5%

C=C(C)c1cccc(C(C)(C)NC(=O)NCCN(CC)CC)c1
inactive: outcome [1] | outcome [3] | outcome [6]
active: activity change, negative = inhibition [2] 1.45% | membrane potential signal change [4] 0.09% | inhibition [5] 54.4%

CN(CC(=O)Nc1ccccc1[N+](=O)[O-])Cc1ccc(Br)cc1
active: inhibition [14] 29%
inactive: outcome [11] | outcome [12] | outcome [13] | outcome [5] | outcome [6]

COC(=O)c1ccc(NC(=O)CSc2nnc(-c3ccncc3)n2C)cc1
inactive: outcome [12] | outcome [14] | outcome [5]
active: membrane potential signal change [11] 292% | percent change from control (negative = decrease, positive = increase) [13] 35.5% | activation [6] 116%

O=C(O)c1ccc(NC(=O)c2ccc(COc3ccc(Cl)cc3)o2)cc1
inactive: outcome [11] | outcome [12] | outcome [13] | outcome [14] | outcome [5] | outcome [6]

CC(C)(C)n1nnnc1C(c1ccc2ncccc2c1)N1CCSCC1 (stereo not drawn)
active: percent change from control (negative = decrease, positive = increase) [13] 19% | inhibition [14] 33% | inhibition [5] 84% | activation [6] 140%
inactive: outcome [11] | outcome [12]

O=C(C[n+]1ccc2c(c1)nnn2-c1ccccc1)c1ccc(Cl)cc1
inactive: outcome [12] | outcome [6]
active: membrane potential signal change [11] -110% | percent change from control (negative = decrease, positive = increase) [13] -37.5% | inhibition [14] 62% | inhibition [5] 56%

CN1CCN(/N=C/c2ccc(-c3ccc([N+](=O)[O-])cc3)o2)CC1
active: membrane potential signal change [11] 407% | percent change from control (negative = decrease, positive = increase) [13] 65.5% | inhibition [14] 43.5% | activation [6] 158%
inactive: outcome [12]

COc1ccc(Cn2c(-c3ccc(Cl)cc3)c[n+]3ccccc23)cc1
active: membrane potential signal change [11] -296% | percent change from control (negative = decrease, positive = increase) [13] -51.5% | inhibition [14] 48% | inhibition [5] 50.5%
inactive: outcome [12] | outcome [6]

CCCCCCn1cc(C(=O)O)c(=O)c2cc(F)c(N3CCCCC3)cc21
active: percent change from control (negative = decrease, positive = increase) [13] 11% | activation [6] 39.5%
inactive: outcome [11] | outcome [12] | outcome [14] | outcome [5]

O=C(C1CCN(S(=O)(=O)Cc2ccccc2)CC1)N1CCCc2ccccc21
active: membrane potential signal change [11] 90% | percent change from control (negative = decrease, positive = increase) [13] 8.5%
inactive: outcome [12] | outcome [14] | outcome [5] | outcome [6]

O=C(NCc1ccccc1)C(=O)NCC1CCCN1S(=O)(=O)c1cccs1 (stereo not drawn)
inactive: outcome [7] | outcome [8] | outcome [9] | outcome [10]

COc1cc2c(cc1OC)C(/C=C/c1ccco1)=NCC2
active: membrane potential signal change [11] -362% | inhibition [12] 83% | percent change from control (negative = decrease, positive = increase) [13] -64% | inhibition [14] 62% | inhibition [5] 72.5%
inactive: outcome [6]

O=C(NC1C2CC3CC(C2)CC1C3)c1ccc(N2CCNCC2)c([N+](=O)[O-])c1 (stereo not drawn)
active: membrane potential signal change [11] -120% | percent change from control (negative = decrease, positive = increase) [13] -22% | inhibition [14] 70.5% | inhibition [5] 57.5%
inactive: outcome [12] | outcome [6]

Cc1nn(Cc2ccc(C(=O)N3N=C(C(F)F)CC3(O)C(F)F)cc2)c(C)c1[N+](=O)[O-] (stereo not drawn)
inactive: outcome [11] | outcome [12] | outcome [14] | outcome [5] | outcome [6]
active: percent change from control (negative = decrease, positive = increase) [13] -17.5%

O=C(Nc1cccc(Cl)c1)Nc1ccccc1NS(=O)(=O)c1cccs1
inactive: outcome [11] | outcome [12] | outcome [5] | outcome [6]
active: percent change from control (negative = decrease, positive = increase) [13] -12.5% | inhibition [14] 36.5% | inhibition [15] 122% | fluorescence ratio (Tl flux) [16] 0.346 | inhibition [17] 78.7% | inhibition [18] 109%

CC(C)c1ccc(NC(=O)Cn2ncc3ccccc32)cc1
inactive: outcome [11] | outcome [12] | outcome [13] | outcome [14] | outcome [5] | outcome [6]

Cc1nc(N=C(N)N)nc2c(C)cccc12
inactive: outcome [6]
active: membrane potential signal change [11] -235% | inhibition [12] 76.5% | percent change from control (negative = decrease, positive = increase) [13] -42.5% | inhibition [14] 60% | inhibition [5] 67.5%

Nc1c(C(=O)c2cccs2)sc2nsc(SCCN3CCCCC3)c12
active: membrane potential signal change [11] 238% | percent change from control (negative = decrease, positive = increase) [13] 174%
inactive: outcome [12] | outcome [14] | outcome [5] | outcome [6]

CCN1CCN(c2nc(Nc3cc(OC)ccc3OC)nc(Nc3cc(OC)ccc3OC)n2)CC1
inactive: outcome [11] | outcome [12] | outcome [13] | outcome [5] | outcome [6]
active: inhibition [14] 55.5%
